# In the library only some 2.1% were active in any assay of this set; here they are far more common.
# eIF4H inh = inhibitors of RNA binding by human eIF4H; eIF4H fluorescence polarization binding assay; inhibition, % at 35 µM; actives 0.94% (n = 290,000);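 also: calls also rest on retests at 20 µM and on dose response follow-up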
# NRP1-CendR mod = NRP-1/CendR interaction modulation | FAM-RPARPAR peptide binding to NRP-1, fluorescence polarization | inhibition, % at 25 µM | O14786 | actives 0.85% (n = 360,000);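 active = inhibition or corrected inhibition above about 18%, plus a signal ratio from 0.5 to 1.5, limit read from the data, passing the limit was not always enough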
# PABP FP inh = blocks human PABP binding to poly(A) RNA. inhibition, % at 35 µM. fluorescence polarization. actives 1% (n = 290,000). AID 2014;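 also: calls also rest on retests at 20 µM and on dose response follow-up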
# Target sequence (P11940 whole entry, looked up): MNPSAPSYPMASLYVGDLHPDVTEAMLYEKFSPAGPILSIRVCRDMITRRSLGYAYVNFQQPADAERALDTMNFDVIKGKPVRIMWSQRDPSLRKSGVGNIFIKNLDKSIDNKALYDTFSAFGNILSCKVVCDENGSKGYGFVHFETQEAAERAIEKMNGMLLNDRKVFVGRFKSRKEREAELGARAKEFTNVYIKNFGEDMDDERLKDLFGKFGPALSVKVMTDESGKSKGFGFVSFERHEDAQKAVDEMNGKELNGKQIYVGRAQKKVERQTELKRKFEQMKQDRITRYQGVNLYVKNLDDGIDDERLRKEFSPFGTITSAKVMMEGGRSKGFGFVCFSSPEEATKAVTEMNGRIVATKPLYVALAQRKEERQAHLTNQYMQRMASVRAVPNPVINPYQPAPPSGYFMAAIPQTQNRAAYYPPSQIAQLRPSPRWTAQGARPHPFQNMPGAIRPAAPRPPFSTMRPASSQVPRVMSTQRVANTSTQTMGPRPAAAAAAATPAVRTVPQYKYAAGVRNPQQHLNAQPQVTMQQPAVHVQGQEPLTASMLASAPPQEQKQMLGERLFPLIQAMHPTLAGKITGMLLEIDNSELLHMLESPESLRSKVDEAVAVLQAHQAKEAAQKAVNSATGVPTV
# MLLE-PAM2 inh = blocks PAM2 peptide binding to the PABP1 MLLE domain; P11940; GST-MLLE / FITC-PAM2 fluorescence polarization; inhibition, % at 20 µM; actives 0.36% (n = 360,000); AID 588489; in the data active = inhibition above about 35%, passing the limit was not always enough;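 also: plate controls were DMSO wells with GST-MLLE for no effect and wells lacking GST-MLLE protein for full effect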
# * = called active by the depositor; u = inconclusive; x = not tested or not shown; + = active, no number. Unless noted, no rule for the calls is given here.
SMILES,eIF4H inh,NRP1-CendR mod,PABP FP inh,MLLE-PAM2 inh
Cc1cc(C(=O)CSc2nc3ccccc3[nH]2)c(C)n1Cc1ccco1,87*,-7,+,-80
O=C(CCS(=O)(=O)c1ccc(Br)cc1)NCc1ccc(F)cc1,87*,-4,29,6
Cc1cccc(NC(=O)c2cccc(S(=O)(=O)N(C)c3ccccc3)c2)n1,x,-5,x,7
N#Cc1ccc(COC(=O)c2cnc(Cl)c(Cl)c2)cc1,-7,25*,-6,6
Cc1cccc(N(C(=O)Cn2nnc3ccccc32)C(C(=O)NCc2ccco2)c2ccncc2)c1 (stereo not drawn),3,0,-9,8
O=C1C(=Cc2ccc(Br)o2)C(=O)c2ccccc21,89*,-7,6.4*,23
COCc1cc(=O)n2[nH]c(-c3ccco3)cc2n1,-1,-2,-2,15
Cc1cn([C@H]2C[C@H](O)[C@@H](CCC(=O)NCCCn3ccnc3)O2)c(=O)[nH]c1=O,x,31*,x,-4
CSc1ccccc1C(=O)N1CCC(CCC(=O)NCc2ccc(F)cc2)CC1,-6,31*,9,-12
CC1Cn2c(nnc2-c2ccccc2O)S1 (stereo not drawn),-3,7,-6,-1
CCN(CC)S(=O)(=O)N1CCC(C(=O)NCCC2=CCCCC2)CC1,-1,27*,3,2
Cc1nnc(NC(=O)C2c3ccccc3Oc3ccccc32)s1,3,4,91,38*
O=C(CSc1nc(O)c(Cc2ccccc2)c(=O)n1-c1ccccc1)N1CCOCC1,-5,26*,10,0
O=c1oc(Nc2ccccc2F)nc2ccccc12,-1,37*,10,-5
OCCNCCSc1nc(C2CCCCC2)n(-c2ccccc2Cl)n1,4.8*,7,50,1
CC(=O)OCC(O)C1(O)CCC2C3CCC4=CC(=O)CCC4(C)C3C(O)CC21C (stereo not drawn),x,-24,x,-11
Nc1c(C(=O)NCc2cccnc2)sc(=S)n1-c1ccccc1,-4,2,3,33
Cc1ccc(OCC(=O)OCC(=O)N2c3ccccc3CC2C)cc1C (stereo not drawn),x,2,x,-9
N=c1ccccn1CC(O)COc1ccccc1 (stereo not drawn),u,-13,u,-3
CC(=O)Nc1ccc(S(=O)(=O)NC(C)C(=O)NC(C)c2ccccc2)cc1 (stereo not drawn),0,-13,8,49*
Cc1ccc(/C=C/C(=O)OCC(=O)N(C)c2c(N)n(Cc3ccccc3)c(=O)[nH]c2=O)o1,x,-13,x,-7
O=C(O)c1ccc(N/N=C/c2ccc(-c3ccc(Cl)cc3Cl)o2)cc1,76,-10,11*,-5
CC(C)NS(=O)(=O)c1ccc(NC(=S)NC(=O)c2ccc(-c3ccccc3)cc2)cc1,0,15,-2,41*
Cc1nonc1OCCNCc1c(C(=O)N(C)C)nc2ccc(Cl)cn12,87*,-3,62*,-1
O=C1c2ccccc2NC(c2ccc(F)cc2)N1Cc1ccccc1 (stereo not drawn),-12,4,5,-1
SMILES,eIF4H inh,NRP1-CendR mod,PABP FP inh,MLLE-PAM2 inh
COc1cc(OC)cc(C(=O)N2CCCC(Nc3ccc(F)cc3)C2)c1 (stereo not drawn),-13,22*,5,2
COCCN1CN(S(=O)(=O)c2ccccc2)c2nc3ccccc3nc21,-14,-4,1,37*
CCOC(=O)N1CCN(CC(O)COc2cc(C)cc(C)c2)CC1 (stereo not drawn),-2,19,-2,-13
COc1ccc(N/N=C(/N=Nc2nc(C)cc(=O)[nH]2)c2ccccc2)cc1,24,44*,4,2
Cc1cccc(C)c1Nc1ncnc2ccccc12,6,2,4,11
COc1cccc(/C=N/NC(=S)Nc2cccnc2)c1,-10,9,u,32
CC1=C(C)CC(C(=O)NC2CCCC2)C(C(=O)O)C1 (stereo not drawn),-8,-7,4,-14
C[C@@H]1CN([C@@H](C)CO)C(=O)CCCn2cc(nn2)CO[C@H]1CN(C)S(=O)(=O)c1ccc2c(c1)OCCCO2,x,-3,x,8
Cc1cccc(C(=O)Nc2ccc(C(=O)N/N=C/c3ccc(C)o3)cc2)c1,-9,3,2,-14
c1ccc(COC2CCCN(Cc3nc(-c4cccs4)no3)C2)nc1 (stereo not drawn),-1,6,-1,40*
O=C1CCNc2c(Cl)cc(Cl)cc21,51*,12,37,27
Cc1cc(C)cc(OCCNC(=O)C(C)N2C(=O)c3ccccc3C2=O)c1 (stereo not drawn),8,22*,-11,-4
O=C1/C(=C\c2ccco2)SC(=S)N1C1CCS(=O)(=O)C1 (stereo not drawn),94*,-26,73*,18
